Records with an inconclusive call do not appear. Values without a mark were called inactive. The source made the active and inactive calls. Unless noted, calls come from the whole dose curve.
Biological target: Androgen receptor (Homo sapiens) (UniProt P10275)
Experiment: qHTS assay for small molecule agonists of androgen receptor signaling (AID 588515; active = well fitted curve in the direction sought with a large enough effect in the signal ratio, with a control signal flat; the % refers to the signal ratio)
Settings: AR-UAS-bla HEK293, beta-lactamase ratio, agonist 16 h; active compounds read high
Method in brief: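 EC50 and efficacy came from Hill fits of titrations (up to 92 uM) normalized to 30 nM R1881 as 100% and DMSO as 0%. Compound exposure was 16 h at 37 C on AR-UAS-bla HEK293 cells, with a 405/460/530 nm CCF4 fluorescence read.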
% is set by controls: 0 for no effect and ±100 for the full control effect.

Chain of Androgen receptor (Homo sapiens) (P10275 whole entry, looked up): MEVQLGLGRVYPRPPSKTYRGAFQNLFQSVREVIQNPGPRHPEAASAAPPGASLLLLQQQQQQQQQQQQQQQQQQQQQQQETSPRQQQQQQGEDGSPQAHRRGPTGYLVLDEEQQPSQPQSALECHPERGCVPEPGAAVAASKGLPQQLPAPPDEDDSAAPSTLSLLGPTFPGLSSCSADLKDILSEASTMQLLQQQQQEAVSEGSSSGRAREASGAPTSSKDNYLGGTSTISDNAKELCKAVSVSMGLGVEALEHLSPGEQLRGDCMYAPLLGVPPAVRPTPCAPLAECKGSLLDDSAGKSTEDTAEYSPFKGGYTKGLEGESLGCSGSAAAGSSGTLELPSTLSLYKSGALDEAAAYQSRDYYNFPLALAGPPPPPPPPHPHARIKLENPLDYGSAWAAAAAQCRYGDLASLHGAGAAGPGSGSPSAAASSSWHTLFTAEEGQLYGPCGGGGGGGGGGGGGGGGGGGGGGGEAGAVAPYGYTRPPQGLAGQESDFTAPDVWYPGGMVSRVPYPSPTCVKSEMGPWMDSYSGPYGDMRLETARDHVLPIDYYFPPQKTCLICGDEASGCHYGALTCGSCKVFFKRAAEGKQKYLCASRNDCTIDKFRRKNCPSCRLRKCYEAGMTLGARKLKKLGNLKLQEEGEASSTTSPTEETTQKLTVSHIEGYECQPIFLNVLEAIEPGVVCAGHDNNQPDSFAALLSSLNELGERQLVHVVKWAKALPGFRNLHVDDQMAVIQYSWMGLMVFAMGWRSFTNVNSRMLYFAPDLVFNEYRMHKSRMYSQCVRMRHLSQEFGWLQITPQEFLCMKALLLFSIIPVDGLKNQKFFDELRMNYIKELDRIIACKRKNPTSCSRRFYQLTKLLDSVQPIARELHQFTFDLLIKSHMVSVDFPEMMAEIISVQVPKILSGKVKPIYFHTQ

Structure (SMILES) | activation [%]
Cc1ccccc1C(=O)Nc1cccc(OC(C)C)c1 | -11.5
CCCCN(CC)C(=O)SCCC | 8.69
CCOC1Oc2ccc(OS(C)(=O)=O)cc2C1(C)C (stereo unspecified) | -8.07
CCOc1nc(NC)nc(NC(=O)NS(=O)(=O)c2ccccc2C(=O)OC)n1 | -6.67
C=CC(=O)OCCCCCC(C)C | 3.1
Nc1ccc([N+](=O)[O-])cc1Cl | -9.37

Biological target: Androgen receptor (Homo sapiens) (UniProt P10275)
Experiment: qHTS assay for small molecule antagonists of androgen receptor signaling (AID 588516; active = well fitted curve in the direction sought with a large enough effect in the signal ratio, with a control signal flat, not every such curve was filed as active; the % refers to the signal ratio)
Settings: AR-UAS-bla HEK293, beta-lactamase ratio, antagonist mode, 16 h; series mostly up to 76.8 µM; activity change, negative = inhibition: at the top concentration
Method in brief: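 Antagonist mode: inhibition of R1881-stimulated (10 nM final) bla reporter in GeneBLAzer AR HEK 293 cells, 16 h at 37C, compounds titrated. IC50 and efficacy from Hill-equation fits of 405/460–530 nm FRET ratios.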

Structure (SMILES) | activity change, negative = inhibition [%]
CCOP(=O)(NC(C)C)Oc1ccc(S(C)=O)c(C)c1 (stereo unspecified) | -12.7
CCOC1Oc2ccc(OS(C)(=O)=O)cc2C1(C)C (stereo unspecified) | 17.7
COCc1cnc(C2=NC(C)(C(C)C)C(=O)N2)c(C(=O)O)c1 (stereo unspecified) | -2.8
CCOP(=S)(OCC)SCC(=O)NC(C)C | 7.02

Biological target: Bile acid receptor (Homo sapiens) (UniProt Q96RI1)
Sequence (Q96RI1 whole entry, looked up): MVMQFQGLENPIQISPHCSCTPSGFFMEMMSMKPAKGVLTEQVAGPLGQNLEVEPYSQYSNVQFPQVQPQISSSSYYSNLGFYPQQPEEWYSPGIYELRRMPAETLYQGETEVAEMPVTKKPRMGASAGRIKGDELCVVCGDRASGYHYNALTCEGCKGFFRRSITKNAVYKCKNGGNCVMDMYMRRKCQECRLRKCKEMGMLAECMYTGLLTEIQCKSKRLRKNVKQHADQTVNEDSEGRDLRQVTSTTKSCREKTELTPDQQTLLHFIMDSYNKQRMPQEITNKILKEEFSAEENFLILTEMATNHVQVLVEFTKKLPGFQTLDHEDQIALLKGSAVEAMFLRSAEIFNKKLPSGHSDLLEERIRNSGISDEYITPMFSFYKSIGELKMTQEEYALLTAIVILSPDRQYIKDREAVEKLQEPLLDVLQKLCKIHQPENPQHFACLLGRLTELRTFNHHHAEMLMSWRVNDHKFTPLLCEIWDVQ
Experiment: qHTS assay for small molecule antagonists of farnesoid X receptor signaling (AID 588526); note: potency is the fitted concentration of half-maximal effect
Settings: HEK293T FXR-UAS-bla, beta-lactamase ratio, antagonist mode; series mostly up to 76.7 µM; activity change, negative = inhibition: at the top concentration
Method in brief: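 Concentration-response titrations were fitted to the Hill equation for half-maximal inhibition and maximal response, with data normalised to 50 uM chenodeoxycholic acid and DMSO control wells. Cells: FXR-UAS-bla HEK293T, dialyzed FBS.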

Structure (SMILES) | activity change, negative = inhibition [%] | Potency
O=S(=O)(c1ccc(O)cc1)c1ccc(O)cc1 | -10.8 | –
COc1ccc(O)c(C(C)(C)C)c1 | -4.39 | –
O=[N+]([O-])c1ccc(Oc2ccc(C(F)(F)F)cc2[N+](=O)[O-])cc1 | 9.02 | –
CN(C)P(=O)(N(C)C)N(C)C | 5.07 | –
CCOc1ccc(C(C)(C)COCc2cccc(Oc3ccccc3)c2)cc1 | -9.67 | –
O=c1[nH]c2ccccc2c(=O)o1 | -2.12 | –
COc1ccc(C(O)(c2cncnc2)C2CC2)cc1 (stereo unspecified) | -2.57 | –
CN(C)c1nc(=O)n(C2CCCCC2)c(=O)n1C | 4.43 | –
C=CC1(C)OC(=O)N(c2cc(Cl)cc(Cl)c2)C1=O (stereo unspecified) | 5.5 | –
COC(=O)c1ccccc1CS(=O)(=O)NC(=O)Nc1nc(OC)cc(OC)n1 | -2.82 | –
CCC[CH2][Sn]([CH2]CCC)([O]C(C)=O)[O]C(C)=O | – | 12.6 µM (active)
